# High-throughput results: PubChem BioAssay, The Scripps Research Institute Molecular Screening Center
# This is one part of a sample in which hits are shown more often than they occur.
# TTR transcr act – activators of transthyretin transcription; SH-SY5Y TTR promoter Gaussia luciferase, luminescence; 100% = recombinant luciferase protein wells; activation, % at 16.7 µM; 92,000 tested, 1.3% active; AID 1117267;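 active = activation above the mean of all tested compounds plus 3 SD, cut at about 9.5% in these data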;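 note: cells exposed to compounds for one day before reading; 0% = median of all test compound wells on the plate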
# HuH7 TTR inh – counter-screen for TTR activators: TTR transcription inhibitors in HuH7 cells; shares compounds with TTR transcr act; HuH7 TTR promoter-Gaussia luciferase reporter, luminescence; 1,100 tested, 4% active; inhibition, % at 16.7 µM;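 active = average inhibition above the solvent-only control wells' mean plus 3 SD, cut at about 15% in these data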;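 note: 0% = cells with DMSO only and 100% = cells with inhibitor control FD; inhibitors lower well luminescence so higher value means more inhibition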
# TTR up confirm – confirmation of human transthyretin transcription activators. AID 1117280. SHSY5Y TTR promoter Gaussia luciferase, luminescence; 100% = purified Lucia enzyme wells, no cells. shares compounds with TTR transcr act. 1,100 tested, under 10 active. activation, % at 16.7 µM;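 active = mean activation above a set limit taken from the earlier primary screen, cut at about 11% in these data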;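 note: 0% = DMSO-treated cells and 100% = recombinant Lucia luciferase without cells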
# Active calls of the source: *.
SMILES,TTR transcr act,others
O=[N+]([O-])c1ccc(C=NN2CCCCCC2)cc1,0,
Cn1cnc([N+](=O)[O-])c1Sc1ncnc2nc[nH]c12,2,
C[C@H]1CN([C@@H](C)CO)S(=O)(=O)c2ccc(Br)cc2O[C@H]1CN(C)C(=O)Cc1ccccc1,2,
COc1ccc(OCC(=O)NNC(=O)c2ccccc2OCc2c(C)noc2C)cc1,-2,
CN(C)CCCNC(=O)c1cc(C(=O)Cc2ccccc2)c[nH]1,21*,HuH7 TTR inh=-11;TTR up confirm=0
Cc1cc(C(F)F)n2nc(C(=O)Nc3c(F)cc(F)cc3Br)nc2n1,1,
COc1cc(/C=C2/SC(=S)N(CC(=O)NNC(=O)c3ccc(F)cc3)C2=O)cc(OC)c1OC,2,
COc1ccc(CCNC(=O)c2ccccc2Cl)cc1OC,0,
CC1CCCCC1NC(=O)Cc1ccc(S(=O)(=O)N2CCOCC2)s1 (configuration not stated),1,
CCOC(=O)Cc1csc(SCC(=O)N2CCN(c3ccc(OC)cc3)CC2)n1,0,
COC(=O)CSc1nc2cc3c(cc2cc1C)OCO3,0,
CCCCCn1c(=S)[nH]c2cc(C(=O)N3CCCC3)ccc2c1=O,10*,HuH7 TTR inh=2;TTR up confirm=2
C#Cc1ccc([C@H]2C=C(C(=O)NCc3nc4ccccc4[nH]3)O[C@@H](OCC)[C@@H]2CCCO)cc1,-3,
CCCc1nc2ccc(C(=O)OC)cn2c1Cc1cccc(F)c1,1,
CO[C@@H]1CN(C)C(=O)c2ccc(NC(=O)C3CCCC3)cc2OC[C@@H](C)N(Cc2ccc(F)cc2)C[C@H]1C,1,
COC(=O)c1ccc(COC(=O)c2cccnc2Cl)cc1,-1,
C[C@@H]1CCCCO[C@@H](CN(C)S(=O)(=O)c2ccc(F)cc2)[C@@H](C)CN([C@H](C)CO)C(=O)c2cc(N(C)C)ccc2O1,-1,
CCCCn1nc2cc(C(=O)N(CC)c3ccc(OC)cc3)ccc2c1OCC,13*,HuH7 TTR inh=-7;TTR up confirm=0
COc1ccc2nc3c(c(-c4ccccc4)c2c1)CCC3,-4,
CCC(=O)c1ccc(OCC(=O)OCC(=O)N2CCCc3ccccc32)cc1,1,
O=C(COC(=O)CNC(=O)c1ccco1)Nc1ccc(Cl)cn1,-2,
CCC[C@H]1[C@@H](NC(=O)c2ccc(Cl)cc2)CC[C@@]23CCCN2C(=O)CCC[C@@H]13,1,
O=C(NCCCNC(=O)c1cnccn1)c1ccc(Cl)cc1,4,
COC(=O)c1ccc(NC(=O)c2cccnc2)cc1,0,
Cc1ccc(NC(=O)c2cccc(NC(=O)CC3SC(N4CCCCC4)=NC3=O)c2)nc1 (configuration not stated),9.8*,HuH7 TTR inh=-6;TTR up confirm=0
SMILES,TTR transcr act,others
COc1ccc(CSc2nncn2C)cc1F,-2,
Cc1ccc(CC(=O)NCc2ccc3c(c2)OCO3)cc1,-1,
CN1CCN(C(=O)c2ccc(Cl)c(S(=O)(=O)N3CCCCC3)c2)CC1,3,
CCCN1Cc2cccc(C(=O)N3CCN(c4ccc(F)cc4)CC3)c2C1=O,-2,
COCCCN(CC(=O)Nc1ccc(N2CCOCC2)cc1)S(=O)(=O)c1ccc(Cl)cc1,-2,
CCCC/C=C1/[C@@H](CC)N(Cc2ccc(OC)cc2OC)C2=N[C@H](c3ccccc3)CC(=O)N21,2,
COC(=O)C(C[N+](=O)[O-])C1=C(O)CC(C)(C)CC1=O (configuration not stated),0,
OCCNc1c2ccccc2nc2ccccc12,16*,HuH7 TTR inh=-48;TTR up confirm=15*
Cc1cc(C)c(OCCNCc2ccccc2)c(C)c1,13*,HuH7 TTR inh=-11;TTR up confirm=1
CCOC(=O)[C@H]1[C@H]2COc3ccc(Br)cc3[C@@H]2N2C(=O)c3cc(OC)c(OC)cc3NC(=O)[C@@]12C,-2,
Cc1ccccc1Nc1nc(-c2ccccc2)c(C(=O)Nc2cccnc2)s1,13*,HuH7 TTR inh=-13;TTR up confirm=-1
CCOC(=O)N1CCN(c2cc(N(C)CCO)c([N+](=O)[O-])c3nonc23)CC1,-1,
CC(C)(C)c1cc(C(=O)NC2CC2)n(Cc2ccc(F)cc2)n1,9.7*,HuH7 TTR inh=-28;TTR up confirm=1
CCOC(=O)[C@@]12CCCC3=C1N(CCC3)C(=O)[C@H]2CC(=O)NCc1cccc(C(F)(F)F)c1,2,
CCOC1=C2CN(S(=O)(=O)c3ccc(C)cc3)[C@H](c3ccccc3)C[C@@H]2N(S(=O)(=O)c2ccc(Br)cc2)[C@H](c2ccccc2)C1,0,
CC(C)[C@@H](C)/C=C/[C@@H](C)[C@H]1CC[C@@H]2[C@]1(C)CCC1[C@]23C=C[C@]2(C[C@@H](O)CC[C@]12C)N(c1ccc(Br)cn1)O3 (some centres not stated),0,
Cc1c(OCC(=O)N2CCN(c3ccccc3)CC2)ccc2c3c(c(=O)oc12)CCCC3,2,
Nc1ncnc2c1ncn2C1OC(CO)C(O)C1O (configuration not stated),4,
O=[N+]([O-])c1cc(S(=O)(=O)N2CCCCC2)ccc1NCCN1CCOCC1,0,
CC(=O)c1cccc(N2C(=NC(=O)CCc3ccccc3)SC3CS(=O)(=O)CC32)c1 (configuration not stated),0,
Cc1cc([N+](=O)[O-])nn1CCCC(=O)Nc1cc(Cl)ccc1Cl,14*,HuH7 TTR inh=-13;TTR up confirm=-1
OCCNc1nc2ccccc2nc1NCCO,1,
CN(C)c1ccc(C(=O)OCC(=O)N2CCCC2)cc1,13*,HuH7 TTR inh=-15;TTR up confirm=-1
COc1ccc(CNC(=O)C(OC(=O)c2ccco2)c2ccccc2F)cc1 (configuration not stated),-2,
O=C(COC(=O)c1cccnc1Cl)Nc1ccc2c(c1)OCCO2,0,
SMILES,TTR transcr act,others
C/C=C/C(=O)OCC(=O)Nc1ccc(OC)c(Cl)c1,12*,HuH7 TTR inh=-10;TTR up confirm=1
O=C1CCC[C@H]2C[C@H](NCc3ccc(Cl)c(C(F)(F)F)c3)CC[C@]23CCCN13,-1,
CCCn1c(C(C)Nc2nc(-c3ccc(OC)cc3)cs2)nc2ccccc21 (configuration not stated),7,
CC(C)CN1C(=O)C[C@@]2(C(=O)N(C)c3ccc(NS(=O)(=O)C4CCCCC4)cc32)C1c1ccccc1 (some centres not stated),2,
Cc1ccc(/C=N\NC(=O)c2cncc(Br)c2)o1,2,
Cc1cc2c(NC(=O)CCCC(=O)O)cccc2nn1,10*,HuH7 TTR inh=-11;TTR up confirm=-1
COc1ccc([C@H]2N[C@]3(CCCN(Cc4cccn4C)C3=O)[C@H]3C(=O)N(C)C(=O)[C@@H]23)cc1,0,
O=C1NC(Cc2ccccc2)c2nc3ccccc3c(=O)n2-c2ccc(Cl)cc21 (configuration not stated),0,
Cc1ccccc1Cn1c(=O)n(C)c(=O)c2sccc21,-1,
COc1cccc(C(=O)Nc2nnc(Cc3ccc(OC)c(OC)c3)s2)c1,-1,
CCn1c(SCC(=O)NCc2ccccc2)nc2nc3c(cc2c1=O)CCCC3,-1,
Cc1ccccc1NS(=O)(=O)c1csc(C(N)=O)c1,1,
COC(=O)[C@]1(Cc2ccccc2)N[C@H](c2ccc(-c3cc(C(C)=O)cs3)cc2)[C@@H]2C(=O)N(C)C(=O)[C@@H]21,2,
O=C(NCCc1nc2ccccc2[nH]1)/C(=C/c1ccco1)NC(=O)c1ccc(Br)cc1,-1,
